Test results taken from PubChem BioAssay AID624173 (National Center for Advancing Translational Sciences (NCATS), 2012).
Hit rate of the full screen: of about 410,000 compounds, about 490 (0.12%) were called active. Entries that show only a call come without a potency. Roughly 1% stayed inconclusive and do not appear here. This is one part of a sample in which actives are shown more often than they occur. Values without a mark were called inactive. Calls follow the shape of the dose curve; as a rule, active = well fitted inhibition curve with a large enough effect; inconclusive = small, poorly fitted or top-dose-only effect; inactive = flat fitted curve, though single readings scatter.

Molecular target: pyruvate kinase (Trypanosoma brucei) (UniProt Q57TT1)
Experiment: qHTS of Trypanosoma Brucei Inhibitors; also: nearly all actives have a fitted effect of over 50% in size
Details: TbPYK enzyme, Kinase-Glo Plus ATP luminescence, 45 min; series mostly up to 76.8 µM
Text: Members of the Trypanosomatidae family of parasitic protozoans cause a spectrum of diseases throughout the tropical and subtropical world. Sleeping sickness, caused by two subspecies of Trypanosoma brucei, is endemic to areas of sub-Saharan Africa, while Chagas' disease, a manifestation of Trypanosoma cruzi infection, is prevalent throughout Central and South America. In addition, many species of Leishmania are responsible for a range of cutaneous and visceral diseases, causing ulcers, destructive lesions and kalaazar, a lethal infection of the viscera. These diseases cause severe public health and economic burdens on populations that are often already caught in a tragic cycle of poverty, poor nutrition and disease. Collectively, parasites of the trypanosomatid family infect 30 million people worldwide (~500 million live in endemic areas), and account for ~130K deaths annually. Existing treatments have developed little in the past 50 years, and suffer from toxicity, poor efficacy and resistance; the goal of this project is to develop lead drugs that will be suitable for entry into pre-clinical trials.
Glycolysis in axenically cultured T. cruzi, representing the intracellular pathogenic stage, is also essential for these parasites. {Engel, 1987} This project aims to discover and optimize selective inhibitors of the glycolytic enzyme pyruvate kinase (PYK) from Trypanosoma brucei, the parasite that causes sleeping sickness. […] Trypanosomatid PYKs show significant differences from their human counterparts including only 47-50% sequence identity and different allosteric and activation properties.{Callens, 1992} To this end, a qHTS was done against the MLSMR to discover inhibitors.
NIH Molecular Libraries Probe Production Network [MLPCN]
NIH Chemical Genomics Center [NCGC]
PI Name: Malcolm Walkinshaw, University of Edinburgh
2 uL of TbPYK/substrate buffer (columns 1-3, 5-48) are dispensed into Greiner white solid bottom 1536-well assay plates; column 4 receives only TEA buffer as 0x TbPYK controls. Compounds are then transferred via Kalypsys pin tool equipped with 1536-pin array (10 nL slotted pins, V&P Scientific, San Diego, CA). Following addition of compound, 2 uL of ADP (130 uM final concentration, all columns) is added to initiate the reaction. The plates are then incubated at room temperature for 45 minutes. Kinase-Glo Plus reagent is added (3 uL) and plates incubated for 10 minutes, before being transferred to a ViewLux high-throughput CCD imager (PerkinElmer) wherein single end-point measurements of luminescence are acquired using a clear filter. All reagents are diluted in an assay buffer consisting of 50 mM TEA (pH 7.2), 100 mM KCl, 10 mM MgCl2, 0.05% BSA and 0.01% Tween-20.
All screening operations will be performed on a fully integrated robotic system (Kalypsys, San Diego, CA) containing one RX-130 and two RX-90 anthropomorphic robotic arms (Staeubli, Duncan, SC). Library plates will be screened starting from the lowest and proceeding to the highest concentration. Vehicle-only plates, with DMSO being pin-transferred to columns 5-48, will be inserted uniformly at the beginning and the end of each library in order to monitor and record any shifts in the background, which can be affected by reagent dispensers or loss in enzyme activity over time. Screening data will be corrected, normalized, and concentration-effect relationships will be derived by using publicly-available curve fitting algorithms developed in-house (http://ncgc.nih.gov/pub/openhts).
Potency is read from the fitted curve at half-maximal effect.

| SMILES | Potency | activity, negative = inhibition |
| --- | --- | --- |
| COC(=O)[C@@H]1CC2=CC(=O)CC[C@]2(C)[C@@]23O[C@@H]2C[C@@]2(C)[C@@H](CC[C@@]24CCC(=O)O4)[C@H]13 | inactive |  |
| CC(C)(O/N=C(\C(=O)N[C@@H]1C(=O)N2C(C(=O)[O-])=C(C[n+]3ccccc3)CS[C@@H]12)c1csc(N)n1)C(=O)O |  | -4.78% [at 33.2 µM] |
| CCNc1ncc2ncc(=O)n(CCc3ccccc3)c2n1 | inactive |  |
| Cc1ccnc(SC2CC(=O)N(c3ccccc3)C2=O)n1 (stereo unspecified) | inactive |  |
| CCOc1cc(C)ccc1OCc1nnc(SCC(=O)Nc2cccc(C(=O)O)c2)n1-c1ccccc1 | inactive |  |
| CCCN(CC)[C@@H](CC)C(=O)Nc1c(C)cccc1C | inactive |  |
| COC(=O)N1CCC[C@@]2(CCN(C(=O)NC(C)C)C2)C1 | inactive |  |
| Cc1cc2nc(-c3ccco3)c(Cc3cccc(F)c3)n2c(C)c1Br | inactive |  |
| CN1CCC2(CC1)CCN(S(=O)(=O)c1ccccc1)CC2 | inactive |  |
| CN1C(=O)C[C@H](c2ccccc2)C1=O | inactive |  |
| Cc1nnc(SCC(=O)NNC(=O)c2ccc(Cl)cc2)n1CC1CCCO1 (stereo unspecified) | inactive |  |
| NNc1nnc(NN)c2ccccc12 | inactive |  |
| C=C1C(=CC=C2CCC[C@]3(C)[C@@H]([C@H](C)C=C[C@H](C)C(C)C)CC[C@@H]23)C[C@@H](O)C[C@@H]1O | inactive |  |
| O=C1NC(=O)N(c2ccccc2)C(=O)/C1=C/c1ccc([N+](=O)[O-])s1 | 17.8 µM (active) |  |
| O=c1c(-c2cccs2)nc2cnc(Oc3ccccc3)nc2n1-c1ccccc1 | inactive |  |
| CC1(C)OC2CO[C@]3(COS(N)(=O)=O)OC(C)(C)OC3C2O1 (stereo partly specified) | inactive |  |
| O=C(c1csnn1)N1CCC[C@@]2(CCN(c3cccc(-c4ccccc4)c3)C2)C1 | inactive |  |
| Cc1ccc(NC(=O)Cn2c(=O)n(-c3ccccc3)c(=O)c3c4c(sc32)CCCC4)cc1 | inactive |  |
| CC(C)CC1C(=O)N2CCCC2C2(O)OC(NC(=O)C3CC4c5cccc6[nH]cc(c56)CC4N(C)C3)(C(C)C)C(=O)N12 (stereo unspecified) | inactive |  |
| CC(=O)N1CCC2(CCCN(Cc3ccccc3)C2)CC1 | inactive |  |
| CC(=O)OC[C@H]1O[C@@H](O[C@H]2[C@H](O)[C@@H](OC(=O)c3ccccc3C(=O)O)[C@H](O)O[C@@H]2COC(C)=O)[C@H](O)[C@@H](OC(=O)c2ccccc2C(=O)O)[C@@H]1O | inactive |  |
| C/C=C/C=N/NC(=O)c1ccncc1 | inactive |  |
| C[C@@H]1C[C@H]2[C@@H]3C[C@H](F)C4=CC(=O)C=C[C@@]4(C)[C@]3(F)[C@H](O)C[C@]2(C)[C@@]1(O)C(=O)CO | inactive |  |

| SMILES | Potency | activity, negative = inhibition |
| --- | --- | --- |
| Nc1ccccc1SC(C[N+](=O)[O-])c1ccccc1 (stereo unspecified) | 12.6 µM (active) |  |
| CC(O)COc1ccccc1 (stereo unspecified) | inactive |  |
| CCC(C)[C@@H](N)C(=O)O (stereo partly specified) | inactive |  |
| C=CCN1CCC23c4c5ccc(O)c4O[C@H]2C(=O)CC[C@@]3(O)C1C5 (stereo partly specified) | inactive |  |
| CCOc1ccc(N(Cc2ccccc2)C(=O)c2nc(S(C)(=O)=O)ncc2Cl)cc1 | inactive |  |
| COc1ncc2nc(-c3ccc(Cl)cc3)c(=O)n(-c3ccccc3)c2n1 | inactive |  |
| O=C1C=CC(=O)N1c1ccc(N2CCCCC2)cc1 | 10 µM (active) |  |
| O=C(c1csnn1)N1CCC2(CC1)CN(c1ncccn1)C2 | inactive |  |
| CCC(C)C1OC2(C=CC1C)CC1CC(C/C=C(/C)C(OC3CC(OC)C(OC4CC(OC)C(NC(C)=O)C(C)O4)C(C)O3)C(C)/C=C\C=C3\COC4C(O)C(C)=CC(C(=O)O1)C34O)O2 (stereo unspecified) | inactive |  |
| O=C(c1cccc(F)c1)N1CCC2(CCCN(Cc3ccncc3)C2)CC1 | inactive |  |
| CC1(C)OC[C@@H](COC(=O)CCc2ccc(OC[C@@H](O)CNCCNC(=O)N3CCOCC3)cc2)O1 | inactive |  |
| O=C(Nc1cccc(F)c1)N1CC2(CCN(C(=O)c3cnccn3)CC2)C1 | inactive |  |
| O=C1C(c2[nH]c3ccccc3c2O)=Nc2ccccc21 | inactive |  |
| CCOc1ccc(NS(=O)(=O)c2ccc(N)cc2)nn1 | inactive |  |
| CCOc1ccc(N2C(=O)Nc3ccccc3C2(O)C(=O)NCc2ccco2)cc1 (stereo unspecified) | inactive |  |
| COc1ccc(Cn2ccn(CC(=O)Nc3cc(C)ccc3C)c(=O)c2=O)cc1 | inactive |  |
| COc1ccccc1CN1CC2(CCN(S(=O)(=O)c3ccccc3)CC2)C1 | inactive |  |
| COc1ccc(Cl)cc1NC(=O)CCn1c(=O)c2cccn2c2ccccc21 | inactive |  |
| CCn1c(C(C)C)n[nH]c1=S | inactive |  |
| Cn1cccc1C(=O)N1CCC[C@@]2(CCN(Cc3nccs3)C2)C1 | inactive |  |
| c1ccc(N2CC[C@@]3(CCCNC3)C2)nc1 | inactive |  |
| COc1ccc(-n2c(-c3ccc(Cl)cc3)n[nH]c2=S)c(OC)c1 | 5.62 µM (active) |  |
| COC(=O)N1CCC2(CCCN(Cc3ccccc3OC)C2)CC1 | inactive |  |
